This is a sample that favours compounds with a hit; in the whole collection about 1.4% have one here.
GLS inhibitor – inhibitors of human glutaminase (GLS) | 410,000 tested, 0.21% active | GLS enzymatic activity, qHTS titration | Potency, µM (titrated, usually from 45.5 µM), actives largely listed as inhibitors
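Compounds were pin-transferred onto hKGA, after which L-glutamine (1 mM solution) and a detection mix of glutamate oxidase, HRP and Amplex Red were added. Initial and 30 min RT fluorescence reads were collected.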
mIDH1 inhibitor – inhibitors of human mutant IDH1 R132H; IDH1-R132H enzyme, NADPH consumption, diaphorase/resazurin fluorescence; O75874; Potency, µM (series often up to 76.6 µM), hits mostly inhibitors; 390,000 tested, 0.093% active; note: nearly all actives have a fitted effect of over 65% in size
Target sequence (O75874 whole entry R132H, stated change not applied): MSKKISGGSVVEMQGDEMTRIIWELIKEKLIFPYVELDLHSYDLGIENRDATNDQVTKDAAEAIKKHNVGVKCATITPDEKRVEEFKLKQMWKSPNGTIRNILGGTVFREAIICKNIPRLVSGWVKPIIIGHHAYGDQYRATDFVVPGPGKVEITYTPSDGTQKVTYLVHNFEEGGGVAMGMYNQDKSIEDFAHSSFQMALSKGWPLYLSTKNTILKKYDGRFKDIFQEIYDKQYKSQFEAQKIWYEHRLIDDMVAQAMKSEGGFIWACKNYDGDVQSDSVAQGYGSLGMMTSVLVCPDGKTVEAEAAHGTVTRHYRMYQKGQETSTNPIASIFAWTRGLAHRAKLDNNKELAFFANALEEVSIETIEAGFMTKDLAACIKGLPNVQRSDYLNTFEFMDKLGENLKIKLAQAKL
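IDH1-R132H (0.5 ug/mL) preincubated 30 min with compound, then NADPH (0.016 mM) and alpha-KG (2 mM) added; 80 min at RT, pH 7.5. Remaining NADPH coupled via diaphorase/resazurin to fluorescence (540/590 nm); concentration-response curves normalized to no-enzyme control.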
LDHA block – inhibitors of human lactate dehydrogenase A; P00338; purified LDHA, NADH/diaphorase-resazurin fluorescence; active compounds read low; activity change, % (values are at about 110 or 230 µM); 480,000 tested, 0.15% active; AID 1347041; in the data active = activity change below about -30%; inconclusive = mostly about -25% to -30%
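Remaining NADH was detected by diaphorase (0.133 mg/mL) converting 37 µM resazurin to fluorescent resorufin, read at 0 and 20 minutes. The preceding 5-minute room-temperature reaction used 2 nM LDHA, 0.2 mM sodium pyruvate and 0.06 mM NADH at pH 7.4.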
PKM2 act – increases activity of human pyruvate kinase M2; 260,000 tested, 0.34% active; Potency, µM (highest dose often 57.5 µM), actives largely listed as activators; P14618; purified PKM2, Kinase-Glo ATP luminescence, activation; response scale: 0% is enzyme alone, no compound; note: nearly all actives have a fitted effect of over 55% in size
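Purified hPK-M2 (>95%) run at intermediate activity with 0.1 mM ADP and 0.5 mM PEP in 50 mM imidazole pH 7.2, KCl, MgCl2; 1 h room temperature. ATP formed read by Kinase-Glo luminescence; normalized to uninhibited and no-enzyme controls.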
TrxR1 substrate – rat thioredoxin reductase 1 substrate activity | O89049 | purified TrxR1 substrate turnover, NADPH consumption readout | Potency, µM (series often up to 114 µM) | 390,000 tested, 0.01% active; note: nearly all actives have a fitted effect of over 50% in size
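Rat TrxR1, dispensed at 90 nM, was prereduced with 400 uM NADPH (final) for 5 min at ~22 deg C, then incubated with compound 15 min before 400 uM selenite. A first-read NADPH fluorescence drop versus no-compound background flagged substrates.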
TrxR1 inh – inhibitors of rat thioredoxin reductase 1; O89049; recombinant rTrxR1, NADPH fluorescence consumption, selenite substrate; Potency, µM (top dose mostly 114 µM), actives largely listed as inhibitors; 390,000 tested, 1% active; AID 588453; note: nearly all actives have a fitted effect of over 65% in size
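Rat TrxR1 (90 nM in the dispensed reagent) was pre-reduced with 400 uM NADPH for 5 min at room temperature, then incubated with compound for 15 min. After 400 uM selenite was added, NADPH fluorescence (Ex 340/Em 450 nm) was followed for 8 min.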
Numbers stand for hits; n = inactive; u = inconclusive; x = not tested or not shown; ! = repeats disagree; [ ] = remark or other dose. Unless noted, calls come from the whole dose curve; as a rule, active = well fitted curve in the direction sought with a large enough effect; inconclusive = small, poorly fitted or top-dose-only effect, or another doubt; inactive = no such curve, though single readings can be large; an effect the other way counts as inactive or inconclusive.

SMILES	GLS inhibitor	mIDH1 inhibitor	LDHA block	PKM2 act	TrxR1 substrate	TrxR1 inh
Cc1ccc(-c2nc3ccc(Cl)cn3c2Nc2ccccc2)o1	x	x	n	x	n	u
CCNS(=O)(=O)O	x	x	n	x	x	x
CCc1c(C(=O)Nc2ccccc2)c(C)[nH]c(=S)c1C#N	11µM	n	n	n	n	n
CCOc1ccc(CC(=O)C2C(=O)CCCC2=O)cc1OCC	n	n	n	n	n	28µM
CC(C)C(NC(=O)c1ccc(Cl)cc1)C(C)C	x	x	n	x	x	x
COc1ccc(NC(=S)NC(NC(=O)CCl)C(Cl)(Cl)Cl)c([N+](=O)[O-])c1 (stereo not given)	n	n	n	n	n	10µM
O=C(N/N=C\C=C\c1ccco1)c1cncc(Br)c1	n	n	n	n	n	50.1µM
CCCOc1ccc(NC(=O)C(CC)CC)c2cccnc12	x	x	n	x	x	x
CC(C)NCCCOc1ccc(C(C)(C)c2ccccc2)cc1	n	n	-31.7	n	n	n
O=C1CCCC2=C1C(c1cccc(O)c1)C1=C(N2)c2ccccc2C1=O (stereo not given)	n	n	n	n	n	79µM
O=c1[nH]c(CN2CCN(Cc3cccs3)CC2)nc2scc(-c3ccc(F)cc3)c12	x	x	n	x	x	x
O=C(C=Cc1ccc2c(c1)OCO2)c1ccccc1	n	n	n	x	n	n
COc1ccc(/C=C2\CCn3c2nc2cc(C(=O)O)ccc2c3=O)cc1OC	u	n	n	n	n	n
CCOC(=O)C1=C(C)N=c2s/c(=C3/C(=O)Nc4ccccc43)c(=O)n2C1c1ccc(C)cc1 (stereo not given)	n	n	n	n	n	45µM
COCC(C)OC(=O)/C(C#N)=C\c1coc2ccc(C)cc2c1=O (stereo not given)	u	n	n	n	n	28.2µM
CCN1CCN(C(c2cccc(OC)c2)c2c(O)cc(C)n(Cc3ccco3)c2=O)CC1 (stereo not given)	n	n	n	x	n	11.2µM
CCOc1ccc2oc(=O)cc(CN3CCN(c4ccccc4)CC3)c2c1	n	n	-30.2!	x	n	n
CCOc1cccc2cc(-c3nnc(NCc4ccco4)s3)c(=O)oc12	n	n	n	n	n	7.94µM
Cc1cccc(NC(=O)CSc2nnc(-c3ccco3)c(-c3ccco3)n2)c1C	n	n	n	n	n	2.82µM
O=C1NCCCC2c3c(cc(Br)c(O)c3Br)OC12N1CCCCC1 (stereo not given)	n	n	n	n	n	25.1µM
COc1cc(C2CC(=O)Oc3c2c(=O)[nH]c2ccccc32)cc2c1OCO2 (stereo not given)	x	x	-38	x	x	x
CCOC(=O)c1ccc2c(c1)C1C=CCC1C(C(=O)O)N2 (stereo not given)	x	x	x	n	x	x
Cc1csc(SCC(=O)Nc2cc(S(=O)(=O)N3CCOCC3)ccc2N2CCOCC2)n1	n	n	n	n	n	n
C[n+]1ccc(/C=N/Nc2nc(Cl)c(C#N)c(Cl)c2Cl)cc1	n	n	n	n	n	3.55µM
O=S(=O)(c1ccccc1)c1nc(-c2ccc(F)cc2)oc1N1CCCCCC1	n	n	n	x	n	n
SMILES	GLS inhibitor	mIDH1 inhibitor	LDHA block	PKM2 act	TrxR1 substrate	TrxR1 inh
CN(C)Cc1c(O)ccc2ccccc12	n	n	n	n	n	u
CCN(CC)C(CNC(=O)Nc1ccc(C(=O)N2CCCCCC2)cc1)c1ccsc1 (stereo not given)	x	x	n	x	x	x
O=c1[nH]c(Nc2ccccc2Cl)cc2ccccc12	n	n	n	x	n	n
O=C(NNS(=O)(=O)c1ccccc1)c1ccc(O)cc1	n	n	n	n	n	n
NC(=O)c1ccsc1NC(=O)CCS(=O)(=O)c1ccc(Cl)cc1	n	n	n	x	n	17.8µM
CN(C)c1oc(-c2ccc(Cl)cc2)nc1S(=O)(=O)c1ccccc1	n	n	n	n	n	35µM
CCOC(=O)C(=O)N1CCC(Cc2ccccc2)CC1	n	n	n	n	n	n
COCCNC(=O)c1cc(-c2ccc(Cl)cc2)nc2ccccc12	x	x	n	x	x	x
Cc1c(C#N)c(NC(=O)CCl)n(Cc2ccc(F)cc2)c1C	n	n	n	n	n	u
CC1(C)CC(=O)C2=C(C1)OC(N)=C(C#N)[C@@H]2c1ccccc1[N+](=O)[O-]	n	n	n	n	n	20µM
O=C(O)CCN1CC2([N+](=O)[O-])C=CC(=O)C([N+](=O)[O-])(C1)C2CC(=O)c1ccccc1 (stereo not given)	n	n	n	n	n	14.1µM
Cc1cc(-c2ccc(C(=O)O)s2)cnc1N	n	n	n	n	n	20µM
Cc1ccc(-c2nnc(Cc3ccc(Cl)cc3)o2)cc1	n	n	n	n	n	n
Nc1c(N2CCCC2)cc(Cl)c2nonc12	n	n	n	n	n	25µM
CC(=O)Nc1ccc(NC2=C(Cl)C(=O)c3ccccc3C2=O)cc1	n	n	n	n	n	0.56µM
Cc1cccc(OCC(O)Cn2nnc(-c3cccnc3)n2)c1 (stereo not given)	x	x	n	x	x	x
COCCNCCCOc1ccc(C(C)(C)c2ccccc2)cc1	n	n	-33.0	n	n	u
Cc1ccc(S(=O)(=O)N2CCN(CCc3ccccc3)CC2)c(C)c1	n	n	n	x	n	n
COC(=O)CCSc1cc(NCCCOC(C)=O)c([N+](=O)[O-])c2nonc12	x	x	n	x	n	3.2µM
CC1=C(C#N)c2nc(N)c(C#N)c(C)c2/C1=C\c1ccc(C)cc1	x	x	x	n	x	x
CN1CCN(c2ccc(NC(=S)NC(=O)/C=C/c3ccco3)cc2)CC1	n	n	n	n	n	n
CC(=O)Nc1cccc(C(=O)/C=C/c2ccc[nH]2)c1	n	n	n	n	n	70.8µM
CCC(C)N(CCNC(=O)Cn1nc(Cc2cccnc2)c2ccccc2c1=O)Cc1ccco1 (stereo not given)	x	x	n	x	x	x
O=C1CNC(=O)/C1=C\c1ccc(O)cc1	n	n	n	n	u	20µM
O=c1c2c3c(sc2[nH]c(=S)n1Cc1ccco1)CCC3	n	n	n	11µM	n	u
SMILES	GLS inhibitor	mIDH1 inhibitor	LDHA block	PKM2 act	TrxR1 substrate	TrxR1 inh
CC(C)(C)C(=O)COC(=O)c1c(Cl)cccc1Cl	x	x	n	x	x	x
CCc1ccccc1N/N=C(/C)c1c(O)cc(C)oc1=O	11.2µM	n	n	n	n	n
CC(=O)c1ccc(OCc2cc(C(=O)N3CC[C@@H]4CCCC[C@H]4C3)no2)cc1	n	n	n	n	n	25.1µM
COCCCNS(=O)(=O)c1cccc2cc(C)cnc12	x	x	n	x	x	x
CCNC(=O)N1CCN(/[N+]([O-])=N/Oc2ccc([N+](=O)[O-])cc2[N+](=O)[O-])CC1	x	x	n	x	n	14.1µM
Cc1cc(N)ccc1N1CCCC1	n	n	n	n	n	13µM
O=C(NC1CCCCC1)C(c1cccnc1)N(C(=O)CCl)c1cccc(Cl)c1 (stereo not given)	n	n	n	n	n	6.3µM
